Data as given in PubChem BioAssay (NCI).
About 83,000 compounds went through this panel and 20% of them were active in at least one assay; those are over-represented in the sample as a whole.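 96-well plates, one dose, 48 hours. Percent growth reported; active if below 10.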 The source made the active and inactive calls.

How the values were obtained:
Test in all cases: NCI-60 one-dose screen, 48 h (100 = growth as untreated, 0 = no growth, -100 = all killed)
Conditions in all cases: 10 µM unless noted
HCT-15 colon = test system: HCT-15 colon
HT29 colon = test system: HT29 colon
SNB-75 CNS = test system: SNB-75 CNS
SNB-19 CNS = test system: SNB-19 CNS
U251 CNS = test system: U251 CNS
PC-3 prostate = test system: PC-3 prostate
SK-MEL-5 melanoma = test system: SK-MEL-5 melanoma
UACC-62 melanoma = test system: UACC-62 melanoma
LOX IMVI melanoma = test system: LOX IMVI melanoma
SK-MEL-2 melanoma = test system: SK-MEL-2 melanoma
EKVX NSCLC = test system: EKVX NSCLC
SN12C renal = test system: SN12C renal
UO-31 renal = test system: UO-31 renal
TK-10 renal = test system: TK-10 renal
ACHN renal = test system: ACHN renal
CAKI-1 renal = test system: CAKI-1 renal
A498 renal = test system: A498 renal
CCRF-CEM leukemia = test system: CCRF-CEM leukemia
MOLT-4 leukemia = test system: MOLT-4 leukemia
SK-MEL-28 melanoma = test system: SK-MEL-28 melanoma

Measured: growth

CC1(C)CC(=O)C2=C(C1)N(c1ccc(OC(F)(F)F)cc1)C(N)=C(C#N)C2c1ccc(Br)cc1F (centres undefined)
inactive: HCT-15 colon 71.4% | HT29 colon 79.7% | SNB-75 CNS 54.1% | SNB-19 CNS 34.4% | U251 CNS 56.2% | PC-3 prostate 51.9% | SK-MEL-5 melanoma 92.9% | UACC-62 melanoma 78.5% | LOX IMVI melanoma 54.5% | SK-MEL-2 melanoma 88.6% | EKVX NSCLC 82% | SN12C renal 58.7% | UO-31 renal 70.3% | TK-10 renal 119% | ACHN renal 41.1% | CAKI-1 renal 50.3% | A498 renal 31.4% | CCRF-CEM leukemia 85.6% | MOLT-4 leukemia 63%

Cn1cc(-c2nonc2-c2cn(C)c3ccccc23)c2ccccc21
active: HT29 colon 6.32% | SNB-75 CNS 2.13% | CCRF-CEM leukemia 9.67%
inactive: HCT-15 colon 30.2% | SNB-19 CNS 24.7% | U251 CNS 18.8% | PC-3 prostate 26.2% | SK-MEL-5 melanoma 26.2% | UACC-62 melanoma 30.6% | LOX IMVI melanoma 48.5% | SK-MEL-28 melanoma 57.4% | SK-MEL-2 melanoma 35.6% | EKVX NSCLC 40.4% | SN12C renal 43.6% | UO-31 renal 40.5% | TK-10 renal 62.5% | ACHN renal 44.4% | CAKI-1 renal 31.3% | A498 renal 12.3% | MOLT-4 leukemia 17.5%

Cn1cc(-c2csc(-c3cn(C(=O)OC(C)(C)C)c4ccc(Br)cc34)n2)c2ccnc(Cl)c21
active: SNB-75 CNS 2.34%
inactive: HCT-15 colon 24.2% | HT29 colon 88.5% | SNB-19 CNS 44% | U251 CNS 45.3% | PC-3 prostate 44.2% | SK-MEL-5 melanoma 95% | UACC-62 melanoma 96.1% | LOX IMVI melanoma 89.1% | SK-MEL-2 melanoma 96.3% | EKVX NSCLC 87.7% | SN12C renal 93.6% | UO-31 renal 96% | TK-10 renal 92.9% | ACHN renal 82.8% | CAKI-1 renal 96.4% | A498 renal 89.6% | CCRF-CEM leukemia 93.1% | MOLT-4 leukemia 90.9%

Nc1nc2ccc(-c3nc4ccc5[nH]ncc5c4c4c3CCCC4)cc2s1
inactive: HCT-15 colon 107% | HT29 colon 99.2% | SNB-75 CNS 100% | SNB-19 CNS 97.7% | U251 CNS 102% | PC-3 prostate 100% | SK-MEL-5 melanoma 111% | UACC-62 melanoma 102% | LOX IMVI melanoma 105% | SK-MEL-2 melanoma 96.5% | EKVX NSCLC 117% | SN12C renal 98.8% | UO-31 renal 85.7% | TK-10 renal 96.3% | ACHN renal 111% | CAKI-1 renal 99.7% | A498 renal 109% | CCRF-CEM leukemia 107% | MOLT-4 leukemia 104%

c1cnc2c(-c3nc4ccc5[nH]ncc5c4c4c3CCCC4)c[nH]c2c1
active: MOLT-4 leukemia 5.62%
inactive: HCT-15 colon 43.9% | HT29 colon 14.9% | SNB-75 CNS 57.8% | SNB-19 CNS 29.8% | U251 CNS 29.8% | PC-3 prostate 27.5% | SK-MEL-5 melanoma 56.4% | UACC-62 melanoma 45.8% | LOX IMVI melanoma 19.6% | SK-MEL-2 melanoma 58.5% | EKVX NSCLC 49.5% | SN12C renal 27.4% | UO-31 renal 43.7% | TK-10 renal 50.1% | ACHN renal 27.1% | CAKI-1 renal 57% | A498 renal 64.2% | CCRF-CEM leukemia 11.4%

CC1CN(S(=O)(=O)c2oc(-c3ccc(Cl)cc3)nc2C#N)CC(C)O1 (centres undefined)
inactive: HT29 colon 58.5% | SNB-75 CNS 91.1% | SNB-19 CNS 97.5% | U251 CNS 89.6% | PC-3 prostate 90.2% | SK-MEL-5 melanoma 92.7% | UACC-62 melanoma 96.7% | SK-MEL-2 melanoma 75.5% | EKVX NSCLC 101% | SN12C renal 85.5% | UO-31 renal 90.4% | ACHN renal 28.1% | CAKI-1 renal 91.2% | A498 renal 78.7%
active: HCT-15 colon -26.5% | LOX IMVI melanoma 8.2% | TK-10 renal -54% | CCRF-CEM leukemia -2.97% | MOLT-4 leukemia -10.6%

CC(=O)/C(=C\c1c(-c2ccccc2)[nH]c2ccccc12)S(C)(=O)=O
active: HT29 colon 4.54% | SNB-75 CNS -28.8% | SK-MEL-5 melanoma -6.28% | CCRF-CEM leukemia 1.75% | MOLT-4 leukemia -13.5%
inactive: HCT-15 colon 19.3% | SNB-19 CNS 23.2% | U251 CNS 15.3% | PC-3 prostate 21.6% | UACC-62 melanoma 17.5% | LOX IMVI melanoma 33.1% | SK-MEL-2 melanoma 59.9% | EKVX NSCLC 50.4% | SN12C renal 33.4% | UO-31 renal 51% | TK-10 renal 42.7% | ACHN renal 50.2% | CAKI-1 renal 45.6% | A498 renal 31.9%

Oc1c(I)cc(I)cc1CNCc1ccccn1
inactive: HCT-15 colon 26.8% | HT29 colon 36.6% | SNB-75 CNS 75.6% | SNB-19 CNS 30.5% | U251 CNS 15.6% | PC-3 prostate 39.5% | SK-MEL-5 melanoma 37.3% | UACC-62 melanoma 19.6% | LOX IMVI melanoma 30.2% | SK-MEL-2 melanoma 35.7% | EKVX NSCLC 25.9% | SN12C renal 38.4% | TK-10 renal 23.4% | ACHN renal 24.6% | CAKI-1 renal 15.4% | A498 renal 62.4% | CCRF-CEM leukemia 23.6% | MOLT-4 leukemia 16.2%
active: UO-31 renal 5.01%

CCN1C(=O)N(CC)C2C1NN=c1s/c(=C\c3ccccc3F)c(=O)n12 (centres undefined)
inactive: SNB-75 CNS 10.8% | SNB-19 CNS 31% | PC-3 prostate 25.1% | UACC-62 melanoma 34.4% | LOX IMVI melanoma 15.8% | SK-MEL-2 melanoma 37.2% | EKVX NSCLC 53% | SN12C renal 23.9% | UO-31 renal 40.4% | TK-10 renal 70.3% | ACHN renal 27.5% | CAKI-1 renal 17.4% | MOLT-4 leukemia 10.2%
active: HCT-15 colon 8.45% | HT29 colon 1.76% | U251 CNS 1.71% | SK-MEL-5 melanoma -21.1% | A498 renal 3.4% | CCRF-CEM leukemia 8.85%

O=C(Nc1nc(-c2ccc(Cl)cc2)nc2c1sc(=S)n2-c1ccccc1)C(F)(F)F
inactive: HCT-15 colon 54.9% | HT29 colon 17.5% | SNB-19 CNS 61.5% | PC-3 prostate 38.6% | SK-MEL-5 melanoma 64.9% | UACC-62 melanoma 21.1% | SK-MEL-2 melanoma 43.3% | EKVX NSCLC 55% | SN12C renal 57% | CAKI-1 renal 20.2% | CCRF-CEM leukemia 72.2% | MOLT-4 leukemia 82.6%
active: SNB-75 CNS -44.1% | U251 CNS 8.47% | LOX IMVI melanoma -20.4% | UO-31 renal -41.9% | TK-10 renal -31.9% | ACHN renal -48.5% | A498 renal -8.62%

Fc1cnccc1C1CC(c2ccc(N3CCNCC3)cc2)=NN1 (centres undefined)
inactive: HCT-15 colon 97.6% | HT29 colon 60.2% | SNB-75 CNS 101% | SNB-19 CNS 97.5% | U251 CNS 95.1% | PC-3 prostate 70.3% | SK-MEL-5 melanoma 85.8% | UACC-62 melanoma 81.9% | LOX IMVI melanoma 94.3% | SK-MEL-2 melanoma 92.7% | EKVX NSCLC 91% | SN12C renal 89.6% | UO-31 renal 77.2% | TK-10 renal 123% | ACHN renal 99.9% | CAKI-1 renal 80.6% | A498 renal 97.2% | CCRF-CEM leukemia 80.8% | MOLT-4 leukemia 74.2%

COc1ccc(C(=O)/C=C/c2c(C(F)(F)F)nc3ccccn23)cc1OC
active: HCT-15 colon -13.6% | HT29 colon 6.89% | SNB-75 CNS -19.9% | U251 CNS 7.17% | SK-MEL-5 melanoma 4.43% | UACC-62 melanoma 5.04% | LOX IMVI melanoma -53.1% | EKVX NSCLC 8.13% | ACHN renal -41.1% | CAKI-1 renal -5.18% | MOLT-4 leukemia 7.14%
inactive: SNB-19 CNS 16.5% | PC-3 prostate 30.6% | SK-MEL-2 melanoma 31.3% | SN12C renal 16.1% | UO-31 renal 25.9% | TK-10 renal 29.9% | A498 renal 65.8% | CCRF-CEM leukemia 14.9%

O=C(Nc1cccc(-c2ccc(N3CCOCC3)nn2)c1)Nc1cccc(C(F)(F)F)c1
inactive: HCT-15 colon 68.3% | HT29 colon 91.2% | SNB-75 CNS 111% | SNB-19 CNS 86.6% | U251 CNS 71.2% | PC-3 prostate 31.4% | SK-MEL-5 melanoma 41.9% | UACC-62 melanoma 43.2% | LOX IMVI melanoma 70.2% | SK-MEL-2 melanoma 70% | EKVX NSCLC 63.7% | SN12C renal 66.6% | UO-31 renal 74.9% | TK-10 renal 70.6% | ACHN renal 65.7% | CAKI-1 renal 87.9% | A498 renal 80.3% | CCRF-CEM leukemia 26% | MOLT-4 leukemia 22.9%

O=c1[nH]c(-c2ccccc2)nc2sc3cc(O)ccc3c12
inactive: HCT-15 colon 69.4% | HT29 colon 106% | SNB-75 CNS 83.2% | SNB-19 CNS 99.8% | U251 CNS 84.1% | PC-3 prostate 77.3% | SK-MEL-5 melanoma 86.3% | UACC-62 melanoma 73.6% | LOX IMVI melanoma 82.7% | SK-MEL-2 melanoma 103% | EKVX NSCLC 66.4% | SN12C renal 89.1% | UO-31 renal 55.9% | TK-10 renal 99.9% | ACHN renal 76.2% | CAKI-1 renal 68.9% | A498 renal 79.3% | CCRF-CEM leukemia 73.1% | MOLT-4 leukemia 66.9%

CCSC(SCC)c1ccc(Cl)cc1
inactive: HCT-15 colon 108% | HT29 colon 97.4% | SNB-75 CNS 107% | SNB-19 CNS 110% | U251 CNS 102% | PC-3 prostate 101% | SK-MEL-5 melanoma 110% | UACC-62 melanoma 98.6% | LOX IMVI melanoma 95.9% | SK-MEL-2 melanoma 116% | EKVX NSCLC 106% | SN12C renal 99.7% | UO-31 renal 92.5% | TK-10 renal 116% | ACHN renal 107% | CAKI-1 renal 82.9% | A498 renal 93.4% | CCRF-CEM leukemia 108% | MOLT-4 leukemia 110%

COc1ccccc1N1CCCCC1
inactive: HCT-15 colon 102% | HT29 colon 101% | SNB-75 CNS 99.4% | SNB-19 CNS 95.2% | U251 CNS 108% | PC-3 prostate 98.8% | SK-MEL-5 melanoma 108% | UACC-62 melanoma 96.3% | LOX IMVI melanoma 100% | SK-MEL-2 melanoma 104% | EKVX NSCLC 98.1% | SN12C renal 93.9% | UO-31 renal 98.9% | TK-10 renal 95% | ACHN renal 103% | CAKI-1 renal 97.8% | A498 renal 83.9% | CCRF-CEM leukemia 108% | MOLT-4 leukemia 100%

NC(=O)CSc1oc(-c2ccccc2)nc1S(=O)(=O)c1ccc(Br)cc1
inactive: HCT-15 colon 90.6% | HT29 colon 50.2% | SNB-19 CNS 83% | U251 CNS 54.6% | PC-3 prostate 77.9% | SK-MEL-5 melanoma 55.7% | UACC-62 melanoma 49.5% | LOX IMVI melanoma 94.3% | SK-MEL-2 melanoma 99.2% | EKVX NSCLC 95.4% | SN12C renal 65.7% | UO-31 renal 59.7% | TK-10 renal 82.1% | ACHN renal 64.4% | CAKI-1 renal 87.9% | A498 renal 61.4% | CCRF-CEM leukemia 110% | MOLT-4 leukemia 89.2%
active: SNB-75 CNS 9.67%
